The supplement of paper PMC6555819

Tests used:
Assay in all cases: PBM binding z-score (relative to random genomic background probes); higher = stronger binding; sequences stand for … in GC…GCGATTGACAGCGTAGAATGAAGG
[1] = test system: FXR:RXRa (NR concentration 270 nM, RXRa partner concentration 90 nM)
Summary of the method: (§1)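 Binding buffer was PBS pH 7.4 with 2% milk, 0.02% Triton X-100, 1 mM DTT, 0.2 mg/mL BSA and 0.4 mg/ml salmon testes DNA. In it, ligand-free nuclear receptor dimers were incubated 1 h on custom Agilent 4×180K protein-binding microarrays carrying double-stranded probes. Antibodies against each partner (one per run) detected binding, and z-scores were calculated against random background probes after regression normalization of scanned fluorescence.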

[2] = test system: LXRa:RXRa (NR concentration 270 nM, RXRa partner concentration 90 nM)
Summary of the method: as §1

[3] = test system: LXRa homodimer (NR concentration 270 nM)
Summary of the method: as §1

[4] = test system: LXRb:RXRa (NR concentration 270 nM, RXRa partner concentration 90 nM)
Summary of the method: as §1

[5] = test system: LXRb homodimer (NR concentration 270 nM)
Summary of the method: as §1

[6] = test system: PPARa:RXRa (NR concentration 270 nM, RXRa partner concentration 90 nM)
Summary of the method: as §1

[7] = test system: PPARg:RXRa (NR concentration 180 nM, RXRa partner concentration 90 nM)
Summary of the method: as §1

[8] = test system: PPARg:RXRa 270nM:90nM, anti-RXR (NR concentration 270 nM, RXRa partner concentration 90 nM)
Summary of the method: as §1

[9] = test system: PPARg:RXRa 30nM:10nM, anti-RXR (NR concentration 30 nM, RXRa partner concentration 10 nM)
Summary of the method: as §1

[10] = test system: PPARg:RXRa 90nM:30nM, anti-RXR (NR concentration 90 nM, RXRa partner concentration 30 nM)
Summary of the method: as §1

[11] = test system: PPARg:RXRa DBDmut IVT, anti-RXR (DBD mutation: RXRa K156A/R161A, NR concentration 270 nM, RXRa partner concentration 90 nM)
Summary of the method: as §1

[12] = test system: PPARg:RXRa IVT, anti-PPARg (NR concentration 270 nM, RXRa partner concentration 90 nM)
Summary of the method: as §1

[13] = test system: PPARg DBDmut:RXRa IVT, anti-PPARg (DBD mutation: PPARg1 K132A/R137A, NR concentration 270 nM, RXRa partner concentration 90 nM)
Summary of the method: as §1

[14] = test system: PPARg DBDmut IVT, anti-PPARg (DBD mutation: PPARg1 K132A/R137A, NR concentration 270 nM)
Summary of the method: as §1

[15] = test system: PPARg homodimer (NR concentration 180 nM)
Summary of the method: as §1

[16] = test system: PXR:RXRa (NR concentration 270 nM, RXRa partner concentration 90 nM)
Summary of the method: as §1

[17] = test system: PXR homodimer (NR concentration 270 nM)
Summary of the method: as §1

[18] = test system: RARa:RXR (NR concentration 270 nM, RXRa partner concentration 90 nM)
Summary of the method: as §1

[19] = test system: RARa homodimer (NR concentration 270 nM)
Summary of the method: as §1

[20] = test system: RARb:RXRa (NR concentration 270 nM, RXRa partner concentration 90 nM)
Summary of the method: as §1

Sequence	PBM binding z-score [1]	PBM binding z-score [2]	PBM binding z-score [3]	PBM binding z-score [4]	PBM binding z-score [5]	PBM binding z-score [6]	PBM binding z-score [7]	PBM binding z-score [8]	PBM binding z-score [9]	PBM binding z-score [10]	PBM binding z-score [11]	PBM binding z-score [12]	PBM binding z-score [13]	PBM binding z-score [14]	PBM binding z-score [15]	PBM binding z-score [16]	PBM binding z-score [17]	PBM binding z-score [18]	PBM binding z-score [19]	PBM binding z-score [20]
CGTCCAAGGTCATAGGAGGGCAGTGAAGACAGAT	7.39	6.11	1.55	4.12	0.284	5.68	5.29	5.19	1.85	3.99	3.1	3.89	1.14	0.568	2.4	6.12	1.56	4.4	0.613	5.06
AGGATGAGGTTACCAAAGATCAGGGAAACGCTTG	1.74	6.04	0.206	3.17	0.353	2.93	1.55	1.76	0.744	1.12	0.68	1.09	0.557	0.461	1.12	1.47	0.27	2.02	0.36	2.12
TCTGGGAGGACACGAAGGTCAGAGCTTTCCAGAG	1.36	1.16	0.204	1.3	-0.86	1.81	0.579	1.36	1.51	1.53	1.04	0.947	-0.643	-0.716	1.05	1.99	0.818	2.19	0.238	3.28
GGAACGAGGGCAAAGTTGATAGGATCTGTCGACG	1.38	1.05	-0.433	0.86	-0.537	4.22	6.9	6.73	5.71	6.95	3.81	4.2	0.474	-0.389	0.743	1.31	0.619	1.58	0.0143	2.41
TCTGCTAGGTCAACGATGGACAGCTAATCTGCTA	3.08	2.24	-0.31	1.28	-0.137	3.07	2.78	3.12	2.13	2.56	3.88	4.29	1.56	0.358	1.08	1.32	-0.751	2.01	-0.131	3.97
CGTTCAAGGTCAATGCTAGGTCAGTGAAAGCATT	7.47	5.78	2.89	4.36	1.24	5.27	4.81	5.15	1.88	3.91	4.31	4.8	0.872	0.0991	7.93	5.3	1.78	6.62	2.61	5.22
CCTAGCAGGCCAATCTGCGTCACTCAAGGCTTGA	-0.461	-0.378	-0.462	-0.429	-0.0755	-0.332	-0.41	-1.08	-1.19	-1.21	1.32	-0.303	-1.31	-0.968	-0.505	-0.683	-0.513	-0.426	-0.164	0.0378
TCTAGCAGGCCAGAGGGTCACTAAAGAGGTACGG	0.744	0.827	-0.521	0.924	-1.08	2.12	1.48	2.66	1.97	2.41	0.806	0.475	-0.497	-1.37	0.659	1.14	-0.609	1.8	-0.574	2.05
ATCGAAAGGTCGGGGTGAGTATAGAGAAAGGGAA	3.39	3.1	0.378	3.56	1.97	4.39	2.87	2.83	1.07	2.04	1.56	2.45	1.09	2.25	1.98	2.77	1.39	3.03	1.53	3.83
AGAATGAGGTTATACGTAGATCAGCGAAGAAAGT	1.93	1.66	-0.0526	1.22	-0.284	3.27	1.91	1.88	0.445	1.21	3.8	2.33	0.885	1.06	1.02	0.953	0.44	1.55	-0.289	1.23
GCGTATAGGTAATACAAGGTGAAAGTCCGATTGT	1.84	2.57	0.196	0.896	-0.616	1.37	0.763	0.855	0.307	0.925	1.36	1.33	0.339	-0.802	0.129	0.699	-0.0902	1.12	0.521	0.576
ACTAGTAGGCCAAGTTTGGGTCACTCAAACAAAG	0.368	0.0962	-0.261	0.884	-0.17	2.34	2.17	2.27	0.504	1.13	5.38	4.97	0.793	0.699	0.944	0.935	-0.0858	1.74	-0.227	2.11
TCGAGTAGGTTTGGGGCATTCAGAATGGCGTCGA	-0.5	-0.529	-0.289	0.316	-0.295	0.0771	-0.558	0.475	0.701	0.598	0.667	-0.179	-0.869	-0.587	-0.00492	-0.143	-0.414	-0.156	-0.479	-0.00663
CGAACGAGGGCATGAGTTGATAGCCAATGCCGAT	0.587	0.378	-0.567	-0.0834	-0.821	1.33	1.39	1.49	0.255	0.727	3.14	2.29	0.281	-0.251	0.292	0.342	-0.25	0.497	-0.133	2.01
